# Measurements: PubChem BioAssay (NCI)
# The panel holds about 83,000 compounds, 20% with a hit somewhere; the sample as a whole holds those more often.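 Percent growth is the endpoint: 0 to 100 indicates growth inhibition (40 means 60% inhibition), 0 means no net growth, and negative values indicate cell death.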 Values without a mark were called inactive. Calls of active or inactive are those of the source. The calls were made as follows: active = growth percent below 10; inactive = the rest.
# Test system: MDA-MB-468 breast
# Assay: NCI-60 one-dose screen, 48 h (100 = growth as untreated, 0 = no growth, -100 = all killed)
# Conditions: 10 µM unless noted
row,SMILES,growth
1,O=C(NCCc1ccccn1)OCc1nc2nc(Cl)nc(N3CCOCC3)c2[nH]1,24.9%
2,COc1cc2ncnc(Nc3ccc(OCc4cccc(F)c4)c(Cl)c3)c2cc1NC(=O)C1CCCC1,-2.53% (active)
3,C#Cc1cccc(NC(=O)Nc2ccc(NC(=O)CCl)cc2)c1,-53.7% [8.25 µM] (active)
4,O=C(/C(=C/c1cccc([N+](=O)[O-])c1)c1ccccc1)c1ccccc1,38.2%
5,NS(=O)(=O)Oc1ccc(NC(=O)C2CCCCCC2)cc1,109%
6,CC(=O)n1c2ccccc2c2ccccc21,105%
7,Cc1nn(-c2ccc(-c3ccc(OC(F)(F)F)cc3)cc2)c2nc(-c3ccccc3)nc(N)c12,82.6%
8,O=c1c2cc(Cl)ccc2oc2ccc(OCCCCCN3CCCCCC3)cc12,74.1%
9,C=C1C(=O)O[C@H]2[C@H]1CC/C(COC(=O)c1cc3cc(F)ccc3[nH]1)=C\CC[C@@]1(C)O[C@@H]21,-63.2% (active)
10,NC(N)=N/N=C(/c1ccccc1)c1ccccc1F,29.1%
11,CCOC(=O)c1c(O)cc(-c2ccccc2)cc1-c1sc(N(C)Cc2ccccc2)nc1Cl,111%
12,C=C1C(=O)O[C@H]2[C@H]1CC/C(COC(=O)/C=C\C(=O)O)=C\CC[C@@]1(C)O[C@@H]21,110%
13,COC(=O)[C@H](Cc1cn(C)cn1)NC(=O)[C@H](CC(C)C)NC(=O)Nc1cc(C(F)(F)F)cc(C(F)(F)F)c1,-72.1% [100 µM] (active)
14,COc1cc(C(=O)c2cnc(-c3cccc4[nH]ccc34)[nH]2)cc(OC)c1OC,-2.51% (active)
15,CCCCCCCC(=O)Nc1nc2[nH]c(CN3CCN(Cc4cccc(I)c4)CC3)c(CN3CCN(Cc4cccc(I)c4)CC3)c2c(=O)[nH]1,-85.6% (active)
16,CCOC(=O)C(C)(CSSCC(C)(NC(=O)c1ccc2ccccc2c1)C(=O)OCC)NC(=O)c1ccc2ccccc2c1 (stereo unspecified),109%
17,C=C1C(=O)O[C@H]2[C@H]1CC/C(COC(=O)NCc1ccc(Cn3c(=O)sn(CCCl)c3=O)cc1)=C\CC[C@@]1(C)O[C@@H]21,5.52% (active)
18,COc1cc(C2CC(C3C(=O)N(C)C(=O)N(C)C3=O)=NN2c2cc(Cl)cc(Cl)c2)cc(OC)c1OC (stereo unspecified),84.5%

row,SMILES,growth
1,Nc1ccc(C(=O)/C=C/c2ccccc2)cc1,87.4%
2,NCCNC(=O)c1cccc(COc2ccccc2NC(=O)c2cc(Br)c(Br)[nH]2)c1,85.1%
3,C/C(=N/NC(N)=S)c1sc(Nc2cccc(Cl)c2)nc1C,47.3%
4,Nc1ccc([N+](=O)[O-])cc1N=C/C=C/c1ccccc1,46.4%
5,CCOc1ccc2c(c1)c(C)cc(C)[n+]2CC,9.85% (active)
6,NCCNc1nc2ccccc2c2c(=O)c3cc(F)ccc3sc12,67.2%
7,CN1CCC2(CC1)NC(=O)c1c(c3ccc(Cl)c(Cl)c3n1C)C2C#N (stereo unspecified),9.36% (active)
8,N=C(N)c1ccc(-c2ccc(-c3ccc(Cl)cc3)s2)s1,-71.2% (active)
9,C=C1CCC2C(C)(CO)C(O)CCC2(C)C1CC(NCc1ccccc1)C1=CCOC1=O (stereo unspecified),98.9%
10,CCOC(=O)c1cc2c(n1Cc1cc(OC)c(OC)c(OC)c1)-c1nc(N)sc1CCC2,35.8%
11,Clc1ccc2c(NCCCN3CCOCC3)c3oc4ccc(Cl)cc4c3nc2c1,44.2%
12,CCN(CC)CCCC(C)Nc1c(-c2ccccc2)cnc2cc(Cl)ccc12 (stereo unspecified),44.4%
13,O=C1/C(=C/c2ccccc2O)C(=S)SN1Cc1ccco1,64.7%
14,O=S(=O)(NCCCNc1nccc(-c2c(-c3ccc(O)cc3)nc3sccn23)n1)c1ccc(F)cc1,-19.2% (active)
15,C/C=C(/C(=C/C)c1ccc(O)cc1)c1ccc(O)cc1,-15.5% (active)
16,COc1ccc(OC)c2c1[nH]c(=O)c1c3ncccc3cn21,12.2%
17,COc1ccc(-c2n[nH]c(=O)c3nc(NC(=S)Nc4ccc(Oc5ccccc5)cc4)sc23)cc1,98%
18,Cc1ccc(C2CC(c3ccc(Nc4ccnc5cc(Cl)ccc45)cc3)=NN2C=O)cc1 (stereo unspecified),33%
